# Assay results as given in PubChem BioAssay AID602429 (Sanford-Burnham Center for Chemical Genomics, 2012).
# About 1,200 (0.33%) of roughly 360,000 compounds were called active. Cut-off read from the data, not from the text of the source: active = inhibition above about 37%; inactive = the rest. The full list was thinned out, with actives kept by preference.
# Molecular target: Small ubiquitin-related modifier 1 (Homo sapiens) (UniProt P63165)
# Assay: SUMO1 binding to interaction partners, disruption – biochemical, uHTS, primary screen (AID 602429)
# Settings: SUMO1 binding to a labelled peptide, TR-FRET, 1 h; at 20 µM; stronger effect = higher value
# Sequence of Small ubiquitin-related modifier 1 (Homo sapiens) (P63165 whole entry, looked up): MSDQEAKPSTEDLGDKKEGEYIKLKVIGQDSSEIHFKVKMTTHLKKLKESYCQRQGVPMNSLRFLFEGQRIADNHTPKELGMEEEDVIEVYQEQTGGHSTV
row,Structure (SMILES),inhibition
1,O=C(O)c1ccc(S(=O)(=O)c2ccccc2)s1,2.5% (inactive)
2,COc1ccc(Cl)cc1NC(=O)COC(=O)c1ccc(Br)o1,3.41% (inactive)
3,O=C(CCN1C(=O)c2ccncc2C1=O)Nc1ccc2c(c1)OCCO2,-14.5% (inactive)
4,CCCNC(=O)C1(C)CCN(C(=O)c2cc(F)ccc2C)C1 (centres undefined),-2.78% (inactive)
5,Nc1ccc2nc3c(=O)[nH]c(=S)[nH]c3nc2c1,92.6% (active)
6,Clc1ccc(-n2nnnc2-c2cnc(-c3ccccn3)nc2-c2cccs2)cc1,-11.8% (inactive)
7,COc1ccc(C)cc1NC(=O)NCCCCc1ccccc1,3.9% (inactive)
8,COc1ccc(NC(=O)CN(C)C(=O)c2cc(C)oc2C)cc1,-3.07% (inactive)
9,O=C(Nc1ccccc1)c1ccccc1Br,41.9% (active)
10,O=C1c2ccccc2C(=O)C1C(=O)C1CC1,-16.1% (inactive)
11,COc1c(F)c(F)c(-c2csc(N)n2)c(F)c1F,-2.44% (inactive)
12,Clc1ccc(C2=CSC3=Nc4cccc5cccc(c45)N23)cc1,55.4% (active)
13,CCCn1c(N)c(C(=O)CSc2nnc3n2CCCCC3)c(=O)[nH]c1=O,8.44% (inactive)
14,CCOc1ccc(C(=O)NCC(=O)N2CCN(c3ccc(C(F)(F)F)cn3)CC2)cc1,-1.81% (inactive)
15,COc1ccc2c(-c3ccccc3)cc(SCC(=O)N(C)C3CCS(=O)(=O)C3)nc2c1 (centres undefined),0.193% (inactive)
16,CCOC(=O)C1=C(COC(=O)[C@H](C)NS(=O)(=O)c2ccccc2F)NC(=O)NC1C (some centres undefined),2.53% (inactive)
17,COc1ccc(Cc2cc(-c3ccc(F)cc3)n[nH]c2=O)cc1,-0.22% (inactive)
18,O=C(Nc1ccc(N2CCN(C(=O)c3cccs3)CC2)cc1)c1cccnc1Cl,-1.91% (inactive)
19,C=CCn1c(=S)[nH]c2scc(-c3ccco3)c2c1=O,80.7% (active)
20,O=C(NNC(=S)NC(=O)c1cn(-c2ccccc2)nc1-c1ccccc1)c1ccncc1,7.64% (inactive)
21,COc1ccccc1CC(NC(C)=O)C(=O)NC1CCN(C(=O)Nc2ccccc2Cl)CC1 (centres undefined),0.952% (inactive)
22,COC(=O)c1cccc(NC(=O)CN2CCC(NC(=O)c3cc(OC)c(OC)c(OC)c3)CC2)c1,4.74% (inactive)
23,CCOc1cccc2c1OC1(CCCCC1)N1N=C(c3cccnc3)CC21 (centres undefined),-1.86% (inactive)
24,C#CC(C)(C)NC(=O)c1cnc(-c2ccccc2)nc1-c1ccccc1,1.04% (inactive)
